# Measurements taken from PubChem BioAssay (NCATS).
# Inconclusive results are not listed. Entries that show only a call come without a potency. Values without a mark were called inactive. The source made the active and inactive calls. Unless noted, the call rests on the fitted dose curve; in most records, active means well fitted curve in the direction sought with a large enough effect; inconclusive means small, poorly fitted or top-dose-only effect, or another doubt; inactive means no such curve, though single readings can be large; an effect the other way counts as inactive or inconclusive.
# Tests used:
# [1] = target: Cytochrome P450 2C9 (Homo sapiens) (UniProt P11712); assay: qHTS Assay for Inhibitors and Substrates of Cytochrome P450 2C9 (AID 883); further: nearly all actives have a fitted effect of over 60% in size; further: potency means the concentration at half of the fitted maximal effect
# Procedure, shortened: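 CYP2C9 deoxyluciferin hydroxylation, 37C, 60 min with NADPH regeneration; 10nM enzyme, 100uM Luciferin-H (KM). Glo detection reagent stopped reaction; luminescence normalized to sulphaphenazole (57uM) full inhibition.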
# [2] = target: Cytochrome P450 3A4 (Homo sapiens) (UniProt P08684); assay: qHTS Assay for Inhibitors and Substrates of Cytochrome P450 3A4 (AID 884); further: nearly all actives have a fitted effect of over 50% in size; further: potency means the concentration at half of the fitted maximal effect
# Procedure, shortened: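 20 nM human CYP3A4 with 25 uM Luciferin-PPXE (at KM) in 200 mM KPO4, preincubated 10 min with compound; NADPH regeneration started a 60 min RT reaction. Luciferin detected by luminescence, normalized to 57 uM ketoconazole as full inhibition.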
# [3] = qHTS Assay for Identification of Small Molecule Agonists for Hypoxia Response Element Signaling Pathway (AID 914; active means well fitted activation curve with a large enough effect in the signal ratio, with a control signal flat, not every such curve was filed as active; the % refers to the signal ratio; further: potency means the concentration at half of the fitted maximal effect); settings: ME-180 (cervical carcinoma) HRE-bla reporter, beta-lactamase ratio, CoCl2, 17 h; activation: stronger effect = higher value
# Procedure, shortened: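 AC50 values come from titration-series %Activity, taken as the 460/530nm ratio of CCF4 fluorescence (excitation 405nm). CellSensor HRE-bla ME-180 cells were treated 17 hours at 37 C with compound plus an EC50 level of CoCl2.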
# [4] = target: ATP-dependent 6-phosphofructokinase (Trypanosoma brucei brucei) (UniProt O15648); assay: qHTS Assay to Find Inhibitors of T. brucei phosphofructokinase: hit validation (AID 492961);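 further: luminescence reports ADP formed as PFK phosphorylates fructose-6-phosphate with ATP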
# Procedure, shortened: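 Reaction: 0.1 M triethanolamine pH 8.0, 5 mM MgCl2, F6P 0.5 mM, ATP 0.1 mM, PFK 1.25 nM, 45 min RT. Read-out: ADP-Glo luminescence. Analysis: concentration-response fits, classed by r2 and efficacy.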
# [5] = qHTS profiling for inhibitors of Plasmodium falciparum proliferation (AID 504749); further: nearly all actives have a fitted effect of over 60% in size; further: potency means the concentration at half of the fitted maximal effect; settings: P. falciparum in erythrocytes, SYBR Green DNA, 72 h
# Procedure, shortened: (§1)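 Parasite proliferation within erythrocytes, 72 h exposure. Endpoint: SYBR Green I fluorescence after overnight lysis at room temperature. Controls: 0.29 uM artemisinin, DMSO.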
# AS120 = assay: as above; settings: P. falciparum in erythrocytes, SYBR Green DNA, 72 h; series mostly up to 28.7 µM
# Procedure, shortened: as §1
# ATS189 = assay: as above; settings: P. falciparum in erythrocytes, SYBR Green DNA, 72 h; series mostly up to 28.7 µM
# Procedure, shortened: as §1
# CP185 = assay: as above; settings: P. falciparum in erythrocytes, SYBR Green DNA, 72 h; series mostly up to 28.7 µM
# Procedure, shortened: as §1
# CP192 = assay: as above; settings: P. falciparum in erythrocytes, SYBR Green DNA, 72 h; series mostly up to 28.7 µM
# Procedure, shortened: as §1
# CP201 = assay: as above; settings: P. falciparum in erythrocytes, SYBR Green DNA, 72 h; series mostly up to 28.7 µM
# Procedure, shortened: as §1
# CP238 = assay: as above; settings: P. falciparum in erythrocytes, SYBR Green DNA, 72 h; series mostly up to 28.7 µM
# Procedure, shortened: as §1
# CP247 = assay: as above; settings: P. falciparum in erythrocytes, SYBR Green DNA, 72 h; series mostly up to 28.7 µM
# Procedure, shortened: as §1
# CP252 = assay: as above; settings: P. falciparum in erythrocytes, SYBR Green DNA, 72 h; series mostly up to 28.7 µM
# Procedure, shortened: as §1
# CP265 = assay: as above; settings: P. falciparum in erythrocytes, SYBR Green DNA, 72 h; series mostly up to 28.7 µM
# Procedure, shortened: as §1
# CP329 = assay: as above; settings: P. falciparum in erythrocytes, SYBR Green DNA, 72 h; series mostly up to 28.7 µM
# Procedure, shortened: as §1
# HB3 = assay: as above; settings: P. falciparum in erythrocytes, SYBR Green DNA, 72 h; series mostly up to 28.7 µM
# Procedure, shortened: as §1
# PAD = assay: as above; settings: P. falciparum in erythrocytes, SYBR Green DNA, 72 h; series mostly up to 28.7 µM
# Procedure, shortened: as §1
# SC27B = assay: as above; settings: P. falciparum in erythrocytes, SYBR Green DNA, 72 h; series mostly up to 28.7 µM
# Procedure, shortened: as §1
# W2 = assay: as above; settings: P. falciparum in erythrocytes, SYBR Green DNA, 72 h; series mostly up to 28.7 µM
# Procedure, shortened: as §1
# [6] = at 28.7 µM (top of the series), parasite line A
# [7] = at 28.7 µM (top of the series), parasite line B
# Chain of Cytochrome P450 3A4 (Homo sapiens) (P08684 whole entry, looked up): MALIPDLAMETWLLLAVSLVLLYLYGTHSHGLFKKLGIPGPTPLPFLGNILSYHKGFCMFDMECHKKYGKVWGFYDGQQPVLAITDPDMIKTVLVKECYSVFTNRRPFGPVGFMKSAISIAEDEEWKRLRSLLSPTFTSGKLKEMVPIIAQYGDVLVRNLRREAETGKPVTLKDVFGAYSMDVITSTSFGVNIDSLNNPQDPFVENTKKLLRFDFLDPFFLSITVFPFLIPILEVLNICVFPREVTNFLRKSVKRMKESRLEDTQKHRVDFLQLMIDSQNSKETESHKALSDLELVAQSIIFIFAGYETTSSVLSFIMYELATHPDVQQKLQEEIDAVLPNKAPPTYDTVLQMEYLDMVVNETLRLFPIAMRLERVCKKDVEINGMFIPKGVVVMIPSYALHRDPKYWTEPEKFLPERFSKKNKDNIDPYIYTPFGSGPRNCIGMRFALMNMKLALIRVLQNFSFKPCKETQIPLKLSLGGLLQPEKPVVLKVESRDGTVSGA
# Chain of ATP-dependent 6-phosphofructokinase (Trypanosoma brucei brucei) (O15648 whole entry, looked up): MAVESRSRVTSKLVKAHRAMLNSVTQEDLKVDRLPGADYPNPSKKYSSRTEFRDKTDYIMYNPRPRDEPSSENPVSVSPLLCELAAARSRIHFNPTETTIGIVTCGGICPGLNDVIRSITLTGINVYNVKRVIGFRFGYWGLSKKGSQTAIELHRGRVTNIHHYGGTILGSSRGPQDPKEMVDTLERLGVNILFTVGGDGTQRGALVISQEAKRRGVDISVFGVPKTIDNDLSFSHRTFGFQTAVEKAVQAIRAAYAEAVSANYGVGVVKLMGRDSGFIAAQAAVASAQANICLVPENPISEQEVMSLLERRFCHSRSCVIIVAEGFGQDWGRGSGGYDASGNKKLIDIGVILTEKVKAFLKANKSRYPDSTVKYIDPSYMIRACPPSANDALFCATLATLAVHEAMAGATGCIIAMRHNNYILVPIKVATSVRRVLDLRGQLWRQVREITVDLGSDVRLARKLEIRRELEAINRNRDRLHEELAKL
# Chain of Cytochrome P450 2C9 (Homo sapiens) (P11712 whole entry, looked up): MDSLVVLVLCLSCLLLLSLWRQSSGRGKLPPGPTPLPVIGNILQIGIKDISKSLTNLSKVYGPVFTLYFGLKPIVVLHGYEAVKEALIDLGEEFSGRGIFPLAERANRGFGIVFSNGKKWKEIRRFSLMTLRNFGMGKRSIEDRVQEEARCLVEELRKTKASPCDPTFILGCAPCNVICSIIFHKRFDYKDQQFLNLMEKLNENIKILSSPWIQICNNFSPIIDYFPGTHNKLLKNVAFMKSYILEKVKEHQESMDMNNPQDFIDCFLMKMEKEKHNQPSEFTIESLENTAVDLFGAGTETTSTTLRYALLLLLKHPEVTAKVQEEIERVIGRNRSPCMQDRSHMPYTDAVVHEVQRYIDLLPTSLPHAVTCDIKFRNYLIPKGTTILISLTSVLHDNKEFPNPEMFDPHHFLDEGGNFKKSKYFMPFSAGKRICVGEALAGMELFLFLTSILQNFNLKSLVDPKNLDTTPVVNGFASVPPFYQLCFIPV
compound,measurement,setting,value
Oc1c(C(O)(c2ccccc2)c2ccc3ccccc3c2O)ccc2ccccc12,Potency,[1],0.794 µM (active)
CN1CCN(c2ncc3nc(-c4ccc(Cl)cc4)c(=O)n(C4CC4)c3n2)CC1,Potency,[2],inactive
same,Potency,[3],3.16 µM (active)
CCNc1ncc2nc(CCc3ccccc3)c(=O)n(-c3ccc(OC)cc3)c2n1,Potency,[2],6.31 µM (active)
same,activation,[3],-1.93%
O=C1C(Cl)=C(Nc2ccc(S(=O)(=O)Nc3ccccn3)cc2)C(=O)c2ccccc21,Potency,[1],2 µM (active)
CN(Cc1ccccc1)Cn1ccnc1,Potency,[1],2.51 µM (active)
O=c1c(-c2ccccc2)nc2cnc(N3CCNCC3)nc2n1Cc1ccc(F)cc1,Potency,[2],3.16 µM (active)
same,Potency,[3],3.16 µM (active)
OC[C@H](S)CS,outcome,[4],inactive
same,"activity, negative = inhibition",[5]; [6],-3.06%
same,Potency,AS120,inactive
same,Potency,ATS189,inactive
same,Potency,CP185,inactive
same,Potency,CP192,inactive
same,Potency,CP201,inactive
same,Potency,CP238,inactive
same,Potency,CP247,inactive
same,Potency,CP252,inactive
same,Potency,CP265,inactive
same,Potency,CP329,inactive
same,Potency,HB3,2 µM (active)
same,Potency,PAD,inactive
same,Potency,SC27B,inactive
same,Potency,W2,2.39 µM (active)
CN1CCN(c2ncc3nc(-c4ccccc4)c(=O)n(Cc4ccc(F)cc4)c3n2)CC1,Potency,[3],3.16 µM (active)
FC(F)(F)c1cccc(-c2nc3nc(Cl)c(Cl)nc3[nH]2)c1,Potency,[1],3.98 µM (active)
COCCn1c(=O)c(-c2cccc(C#N)c2)nc2cnc(N3CCNCC3)nc21,Potency,[1],3.98 µM (active)
same,Potency,[3],3.16 µM (active)
O=c1c(-c2cc(F)cc(F)c2)nc2cnc(N3CCNCC3)nc2n1CCc1ccccc1,Potency,[3],3.16 µM (active)
O=C1/C(=C/c2ccccc2)[C@@H](NC2CCCCC2)c2ccccc21,Potency,[1],3.98 µM (active)
N#CCCn1c(=O)c(-c2cccs2)nc2cnc(Oc3cccc(Cl)c3)nc21,Potency,[3],1.58 µM (active)
CCc1ccc2c(c1)N(C[C@H](C)CN(C)C)c1ccccc1S2,outcome,[4],inactive
same,"activity, negative = inhibition",[5]; [6],-23.4%
same,"activity, negative = inhibition",[5]; [7],-17.5%
same,Potency,ATS189,inactive
same,Potency,CP185,inactive
same,Potency,CP192,inactive
same,Potency,CP201,inactive
same,Potency,CP238,inactive
same,Potency,CP247,inactive
same,Potency,CP252,inactive
same,Potency,CP265,inactive
same,Potency,CP329,inactive
same,Potency,HB3,inactive
same,Potency,PAD,inactive
same,Potency,SC27B,inactive
same,Potency,W2,7.57 µM (active)
COc1cccc(Nc2ncc3nc(-c4ccccc4)c(=O)n(C4CC4)c3n2)c1,Potency,[3],3.16 µM (active)
N[C@H](COP(=O)(O)O)C(=O)O,Potency,[1],inactive
same,outcome,[4],inactive
same,"activity, negative = inhibition",[5]; [6],15.2%
same,"activity, negative = inhibition",[5]; [7],6.94%
same,Potency,AS120,inactive
same,Potency,ATS189,inactive
same,Potency,CP185,inactive
same,Potency,CP192,inactive
same,Potency,CP201,inactive
same,Potency,CP238,inactive
same,Potency,CP247,inactive
same,Potency,CP252,inactive
same,Potency,CP265,inactive
same,Potency,CP329,inactive
same,Potency,HB3,inactive
same,Potency,PAD,inactive
same,Potency,SC27B,inactive
same,Potency,W2,inactive
C(=C/c1ccccc1)/CN1CCN(C(c2ccccc2)c2ccccc2)CC1,outcome,[4],inactive
same,"activity, negative = inhibition","[5]; at 12.8 µM (top of the series), parasite line A",1.36%
same,Potency,AS120,inactive
same,Potency,ATS189,inactive
same,Potency,CP185,inactive
same,Potency,CP192,inactive
same,Potency,CP201,inactive
same,Potency,CP238,inactive
same,Potency,CP247,inactive
same,Potency,CP252,inactive
same,Potency,CP265,inactive
same,Potency,CP329,inactive
same,Potency,HB3,inactive
same,Potency,PAD,inactive
same,Potency,SC27B,inactive
same,Potency,W2,5.1 µM (active)
CC(C)(C)c1ccc([C@@H](O)CCCN2CCC(C(O)(c3ccccc3)c3ccccc3)CC2)cc1,activation,[3],18.6%
